C diff HTS: inhibitors of Clostridium difficile growth; growth activity, negative = inhibition, % at 16 µg/mL (by protocol); 0.25% of 86,000 active; Clostridium difficile clinical isolate growth, OD600, 24 h; active compounds read low; AID 1259249;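 active = mean growth activity at or below -80% and every replicate also at or below -80%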;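 note: 0% = DMSO wells and -100% = levofloxacin 16 µg/mL wells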
* = called active by the depositor; ! = not active in a repeat. The entries come from a sample that favours hits as a whole.

SMILES	C diff HTS
COc1cccc(-c2ccc3c(c2)[C@H]2[C@H](CCN2C(=O)Nc2ccccc2OC)[C@@H](CO)N3C)c1	1
Cc1ccc(-c2ccc(C3[C@@H]4CN(Cc5cccnc5)C[C@H]3N4)cc2)cc1 (stereo partly specified)	3
COc1ccccc1CN1CC[C@H]2[C@H](CO)Nc3ccc(-c4cccc(F)c4)cc3[C@H]21	-2
O=C(Nc1ccc(F)cc1)N1[C@@H]2CNC[C@H]1C2c1ccc(/C=C/c2ccccc2)cc1 (stereo partly specified)	-101*!
O=C(Nc1ccccc1F)N1C[C@@H]2N[C@H](C1)C2c1ccc(-c2cccc(F)c2)cc1 (stereo partly specified)	79
COc1ccc(NC(=O)N2[C@@H]3CNC[C@H]2C3c2ccc(-c3ccc(OC)cc3)cc2)cc1 (stereo partly specified)	-11
O=C(NC[C@@H]1N[C@@H](CO)[C@H]1c1ccc(C2=CCCCC2)cc1)c1cccc(F)c1	-81*
CCCNC(=O)N1CC2(C1)[C@H](c1ccccc1)[C@H](CO)N2C(=O)C1CCC1	0
C[C@H](CO)N1C[C@H](C)[C@H](CN(C)C(=O)NC2CCCCC2)Oc2ccc(NS(=O)(=O)c3ccc(F)cc3)cc2CC1=O	3
C[C@H]1CN([C@@H](C)CO)C(=O)Cc2cc(NS(=O)(=O)c3cccs3)ccc2O[C@@H]1CN(C)Cc1ccccc1	0
CNC(=O)C[C@H]1CC[C@H]2[C@@H](COC[C@H](O)CN2C(=O)Nc2ccc(Cl)c(Cl)c2)O1	-28
C(=C\c1ccc(C2[C@@H]3CN(Cc4ccc5c(c4)OCO5)C[C@H]2N3)cc1)/c1ccccc1 (stereo partly specified)	-99*
CO[C@H]1CN(C)C(=O)c2ccc(NC(=O)Nc3ccccc3Cl)cc2OC[C@H](C)NC[C@@H]1C	14
C[C@H](NC(=O)[C@@H]1N[C@@H]2c3ccc(C4=CCCC4)c(=O)n3C[C@@H]2[C@H]1CO)c1ccccc1	-2
N#Cc1cccc(-c2ccc3c(c2)[C@@H]2[C@@H](CCN2Cc2cncnc2)[C@H](CO)N3)c1	-10
CO[C@H]1CN(C)C(=O)c2ccc(NC(=O)c3ccccc3)cc2OC[C@@H](C)N(C)C[C@@H]1C	-2
COc1ccc(NC(=O)N2CCCCN3[C@H](CO)[C@H](c4ccc(C#CCC(C)C)cc4)[C@H]3C2)cc1	33
Fc1ccc(-c2ccc(C3[C@@H]4CN(Cc5ccccc5)C[C@H]3N4)cc2)cc1 (stereo partly specified)	-94*!
Cc1ccc(S(=O)(=O)N(C)C[C@@H]2Oc3c(NS(=O)(=O)c4ccccc4)cccc3C(=O)N([C@H](C)CO)C[C@H]2C)cc1	-10
c1cc(-c2ccc(C3[C@@H]4CN(Cc5nccs5)C[C@H]3N4)cc2)ccn1 (stereo partly specified)	5
O=C(CN1CCOCC1)N1CC2(C1)[C@H](c1ccccc1)[C@@H](CO)N2Cc1ccc(F)cc1	5
C[C@@H]1CN([C@H](C)CO)C(=O)c2cccc(NC(=O)Nc3ccc(F)cc3)c2O[C@H]1CN(C)CC1CC1	21
COc1ccc(-c2ccc(C3[C@@H]4CN(C(=O)Nc5ccccc5F)C[C@H]3N4)cc2)cc1 (stereo partly specified)	44
OC[C@@H]1Nc2ccc(C#Cc3ccc(F)cc3)cc2[C@@H]2[C@H]1CCN2Cc1ccc2c(c1)OCO2	1
Fc1cccc(CN2[C@@H]3CNC[C@H]2C3c2ccc(-c3ccccc3)cc2)c1 (stereo partly specified)	40
SMILES	C diff HTS
C[C@H](CO)N1C[C@H](C)[C@H](CN(C)Cc2ccccc2)Oc2c(NC(=O)Nc3ccc(C(F)(F)F)cc3)cccc2C1=O	13
Cc1ccc(-c2ccc(C3[C@@H]4CN(Cc5cccc(F)c5)C[C@H]3N4)cc2)cc1 (stereo partly specified)	-94*
CNC[C@H]1Oc2cc(C#CC3CCCC3)ccc2S(=O)(=O)N([C@@H](C)CO)C[C@@H]1C	1
C[C@H]1CCCCO[C@H](CN(C)Cc2ccc3c(c2)OCO3)[C@@H](C)CN([C@@H](C)CO)C(=O)c2cc(N(C)C)ccc2O1	-2
O=C(Nc1ccccc1F)N1CCCCN2[C@H](C1)[C@H](c1ccc(/C=C/c3ccccc3)cc1)[C@@H]2CO	41
Cc1ccccc1-c1ccc([C@H]2[C@@H](CO)N3CCCCN(C(=O)Nc4ccccc4)C[C@@H]23)cc1	-9
O=C(C[C@@H]1CC[C@@H]2[C@H](COC[C@H](O)CN2C(=O)Nc2ccc(Cl)c(Cl)c2)O1)NCc1ccc(F)cc1	-96*
O=C(C[C@H]1CC[C@@H]2[C@H](COC[C@@H](O)CN2C(=O)Nc2ccc(Cl)c(Cl)c2)O1)NC1CCC1	48
C[C@@H]1CN([C@@H](C)CO)C(=O)Cc2cc(NC(=O)Cc3ccccc3)ccc2O[C@H]1CN(C)C(=O)Nc1ccccc1	5
O=C(C1CCCC1)N1C[C@@H]2N[C@H](C1)C2c1ccc(/C=C/c2ccccc2)cc1 (stereo partly specified)	4
Cc1ccccc1-c1ccc(C2[C@H]3CNC[C@@H]2N3C(=O)Nc2ccc(C(F)(F)F)cc2)cc1 (stereo partly specified)	-96*
COCc1cn(CC[C@@H]2CC[C@H](NC(=O)c3ccccc3)[C@H](CO)O2)nn1	6
Cc1cc(C(=O)Nc2cccc3c2O[C@H](CN(C)Cc2ccc(-c4ccccc4)cc2)[C@@H](C)CN([C@H](C)CO)C3=O)n(C)n1	25
CN(C[C@@H]1N[C@H](CO)[C@H]1c1ccc(C2=CCCC2)cc1)C(=O)c1cccc(F)c1	8
CO[C@H]1CN(C)C(=O)c2ccc(NC(=O)Nc3ccc(Cl)c(Cl)c3)cc2OC[C@H](C)NC[C@H]1C	-97*
COc1ccccc1CN1CC[C@H]2[C@H](CO)Nc3ccc(C#Cc4ccccc4)cc3[C@H]21	-100*
N#Cc1cccc(-c2ccc3c(c2)[C@@H]2[C@@H](CCN2Cc2ccc4c(c2)OCO4)[C@@H](CO)N3)c1	-98*
CC(C)CC#Cc1ccc([C@H]2[C@H](CO)N3CCCCN(C(=O)Nc4ccccc4)C[C@@H]23)cc1	-98*
N#Cc1cccc(-c2ccc(C3[C@@H]4CN(C(=O)Nc5ccc(C(F)(F)F)cc5)C[C@H]3N4)cc2)c1 (stereo partly specified)	-94*
COc1ccccc1C#Cc1cnc2c(c1)C(=O)N([C@@H](C)CO)C[C@H](C)[C@H](CN(C)S(=O)(=O)c1cn(C)cn1)O2	4
COc1ccc(-c2ccc(C3[C@H]4CNC[C@@H]3N4C(=O)Nc3ccc(F)cc3)cc2)cc1 (stereo partly specified)	49
C[C@@H]1CN([C@@H](C)CO)C(=O)Cc2cc(NC(=O)CCN3CCOCC3)ccc2O[C@H]1CN(C)C(=O)Nc1ccc(C(F)(F)F)cc1	2
COc1ccc(-c2cnc3c(c2)C(=O)N([C@H](C)CO)C[C@@H](C)[C@@H](CN(C)C(=O)C2CC2)O3)cc1	0
CC(C)(O)C#Cc1ccc([C@H]2[C@@H](CO)N3CCCCN(Cc4ccccc4F)C[C@@H]23)cc1	6
CS(=O)(=O)N1CC(=O)N2[C@H](C1)[C@H](c1ccc(Br)cc1)[C@@H]2CO	-6
COc1ccc(NC(=O)N(C)C[C@H]2Oc3ccc(NS(C)(=O)=O)cc3CC(=O)N([C@@H](C)CO)C[C@H]2C)cc1	0
N#Cc1ccc(-c2ccc(C3[C@@H]4CN(C(=O)C5CC5)C[C@H]3N4)cc2)cc1 (stereo partly specified)	-11

High-throughput results deposited in PubChem by Broad Institute.
